# Experimental data: article PMC7862700, “An all-to-all approach to the identification of sequence-specific readers for epigenetic DNA modifications on cytosine”
# Key:
# Assay in all cases: DAPPL (digital affinity profiling via proximity ligation, sequencing); 10 mM Tris-HCl pH 7.5, 50 mM NaCl, 1 mM DTT, 4% glycerol, room temperature, 30 min; GST-TFs on glutathione beads, 16-mer random dsDNA library, 0.1% formaldehyde crosslink after washing; high values mean tight binding
# [1] = biological target: T1, FLI1 (Homo sapiens, UniProt Q01543 1-452); conditions: protein: recombinant; tags: N-terminal GST; dsDNA, one strand shown
# T1 sequence: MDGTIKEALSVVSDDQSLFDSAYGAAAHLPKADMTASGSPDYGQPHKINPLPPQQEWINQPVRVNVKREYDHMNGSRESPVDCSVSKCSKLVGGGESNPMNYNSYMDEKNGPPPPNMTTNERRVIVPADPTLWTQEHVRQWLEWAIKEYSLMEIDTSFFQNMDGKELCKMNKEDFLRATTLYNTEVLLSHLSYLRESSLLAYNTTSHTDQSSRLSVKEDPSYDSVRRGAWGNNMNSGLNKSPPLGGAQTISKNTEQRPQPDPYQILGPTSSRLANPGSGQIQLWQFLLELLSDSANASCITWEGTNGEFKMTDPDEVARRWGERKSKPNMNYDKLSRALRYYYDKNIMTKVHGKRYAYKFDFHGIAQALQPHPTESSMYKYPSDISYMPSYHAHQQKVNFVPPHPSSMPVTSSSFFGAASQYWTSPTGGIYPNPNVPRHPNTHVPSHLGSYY
# Outline: (§1)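 After expression in yeast as GST fusions, human transcription factors were bound to glutathione beads, DNA-barcoded and mixed with a tag-only sample. The pools were incubated with 200 nmole of a 16-mer random double-stranded DNA library in Tris/NaCl/DTT/glycerol buffer (30 min, room temperature), washed and crosslinked with 0.1% formaldehyde. Proximity ligation with BsaI/T4 ligase ran for 1 h at 37 °C, before PCR amplification and sequencing on an Illumina NextSeq500. Binding signal is a hexamer's read frequency for a factor divided by its frequency for the tag-only sample.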
# [2] = biological target: T2, ELK1 (Homo sapiens, UniProt P19419 1-428); conditions: protein: recombinant; tags: N-terminal GST; dsDNA, one strand shown
# T2 sequence: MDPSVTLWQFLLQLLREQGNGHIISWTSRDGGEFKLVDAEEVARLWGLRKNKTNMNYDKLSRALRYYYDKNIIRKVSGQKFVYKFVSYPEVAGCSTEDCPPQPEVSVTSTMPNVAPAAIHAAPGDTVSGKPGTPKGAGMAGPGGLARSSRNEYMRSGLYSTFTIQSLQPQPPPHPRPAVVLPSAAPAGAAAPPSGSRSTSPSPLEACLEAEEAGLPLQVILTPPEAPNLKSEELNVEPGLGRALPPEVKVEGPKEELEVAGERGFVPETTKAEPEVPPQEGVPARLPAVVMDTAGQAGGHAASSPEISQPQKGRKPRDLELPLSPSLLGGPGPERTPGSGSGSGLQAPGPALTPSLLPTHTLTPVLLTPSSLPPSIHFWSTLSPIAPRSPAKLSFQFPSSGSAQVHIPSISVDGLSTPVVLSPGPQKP
# Outline: as §1
# [3] = biological target: T3, GABPA (Homo sapiens, UniProt Q06546 1-454); conditions: protein: recombinant; tags: N-terminal GST; dsDNA, one strand shown
# T3 sequence: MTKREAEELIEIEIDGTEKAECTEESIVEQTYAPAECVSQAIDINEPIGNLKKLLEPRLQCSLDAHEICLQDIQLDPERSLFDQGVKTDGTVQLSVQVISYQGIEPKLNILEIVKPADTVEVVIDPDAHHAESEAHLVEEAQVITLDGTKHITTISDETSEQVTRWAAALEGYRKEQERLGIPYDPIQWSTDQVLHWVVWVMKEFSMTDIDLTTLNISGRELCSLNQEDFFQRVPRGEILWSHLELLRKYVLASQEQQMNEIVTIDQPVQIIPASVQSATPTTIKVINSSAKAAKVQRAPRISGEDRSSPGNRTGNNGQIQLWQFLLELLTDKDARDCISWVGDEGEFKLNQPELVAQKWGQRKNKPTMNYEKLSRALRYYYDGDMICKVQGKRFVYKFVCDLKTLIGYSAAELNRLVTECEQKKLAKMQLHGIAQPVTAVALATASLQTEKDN
# Outline: as §1
# [4] = biological target: T4, ERG (Homo sapiens, UniProt P11308 1-479); conditions: protein: recombinant; tags: N-terminal GST; dsDNA, one strand shown
# T4 sequence: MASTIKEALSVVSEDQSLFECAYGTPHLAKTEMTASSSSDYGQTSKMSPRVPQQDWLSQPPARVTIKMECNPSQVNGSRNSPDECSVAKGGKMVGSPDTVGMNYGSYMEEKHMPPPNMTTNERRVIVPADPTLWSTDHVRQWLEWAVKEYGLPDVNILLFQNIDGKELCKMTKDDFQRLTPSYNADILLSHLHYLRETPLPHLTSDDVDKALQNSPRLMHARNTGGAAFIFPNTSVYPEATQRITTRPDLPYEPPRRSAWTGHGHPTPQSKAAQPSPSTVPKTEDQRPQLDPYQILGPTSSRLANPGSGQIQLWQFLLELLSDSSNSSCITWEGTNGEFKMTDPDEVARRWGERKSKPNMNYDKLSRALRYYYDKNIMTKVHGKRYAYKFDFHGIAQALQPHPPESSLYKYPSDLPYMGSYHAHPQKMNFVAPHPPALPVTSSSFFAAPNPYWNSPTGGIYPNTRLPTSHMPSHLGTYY
# Outline: as §1
# [5] = biological target: ELF1 (Homo sapiens, UniProt P32519 1-619); conditions: protein: recombinant; tags: N-terminal GST; dsDNA, one strand shown
# Outline: as §1
# [6] = biological target: T5, EHF (Homo sapiens, UniProt Q9NZC4 1-300); conditions: protein: recombinant; tags: N-terminal GST; dsDNA, one strand shown
# T5 sequence: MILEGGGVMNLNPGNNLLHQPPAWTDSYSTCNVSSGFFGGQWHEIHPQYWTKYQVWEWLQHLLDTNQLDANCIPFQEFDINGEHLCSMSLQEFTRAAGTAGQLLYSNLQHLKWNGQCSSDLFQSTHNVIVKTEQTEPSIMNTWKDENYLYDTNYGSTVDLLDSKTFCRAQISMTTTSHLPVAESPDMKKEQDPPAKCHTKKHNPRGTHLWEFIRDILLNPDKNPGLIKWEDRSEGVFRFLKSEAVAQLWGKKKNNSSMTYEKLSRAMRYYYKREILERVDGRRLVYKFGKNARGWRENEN
# Outline: as §1
# [7] = biological target: SPI1 (Homo sapiens, UniProt P17947 1-270); conditions: protein: recombinant; tags: N-terminal GST; dsDNA, one strand shown
# Outline: as §1
# [8] = biological target: SPIB (Homo sapiens, UniProt Q01892 1-262); conditions: protein: recombinant; tags: N-terminal GST; dsDNA, one strand shown
# Outline: as §1
# [9] = biological target: T6, ELK3 (Homo sapiens, UniProt P41970 1-407); conditions: protein: recombinant; tags: N-terminal GST; dsDNA, one strand shown
# T6 sequence: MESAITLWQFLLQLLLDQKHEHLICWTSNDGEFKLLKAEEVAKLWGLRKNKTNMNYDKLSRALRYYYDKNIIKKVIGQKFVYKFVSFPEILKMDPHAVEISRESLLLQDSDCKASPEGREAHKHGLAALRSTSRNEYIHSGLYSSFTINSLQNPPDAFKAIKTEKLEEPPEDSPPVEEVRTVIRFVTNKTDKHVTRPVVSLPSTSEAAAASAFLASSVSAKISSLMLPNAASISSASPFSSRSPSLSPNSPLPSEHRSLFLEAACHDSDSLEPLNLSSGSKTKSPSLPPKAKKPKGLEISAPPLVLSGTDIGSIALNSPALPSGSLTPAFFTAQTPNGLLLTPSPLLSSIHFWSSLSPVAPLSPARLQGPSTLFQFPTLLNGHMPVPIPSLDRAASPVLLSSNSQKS
# Outline: as §1
# [10] = biological target: T7, FEV (Homo sapiens, UniProt Q99581 1-238); conditions: protein: recombinant; tags: N-terminal GST; dsDNA, one strand shown
# T7 sequence: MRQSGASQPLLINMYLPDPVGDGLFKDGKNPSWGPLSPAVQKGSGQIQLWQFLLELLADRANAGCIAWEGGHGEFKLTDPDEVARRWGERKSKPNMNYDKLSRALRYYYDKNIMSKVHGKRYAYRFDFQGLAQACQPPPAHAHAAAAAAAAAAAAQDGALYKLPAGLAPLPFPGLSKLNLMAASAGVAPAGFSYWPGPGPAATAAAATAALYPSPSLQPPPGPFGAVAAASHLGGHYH
# Outline: as §1
# [11] = biological target: ETV5 (Homo sapiens, UniProt P41161 1-510); conditions: protein: recombinant; tags: N-terminal GST; dsDNA, one strand shown
# Outline: as §1
# [12] = biological target: HSF1 (Homo sapiens, UniProt Q00613 1-529); conditions: protein: recombinant; tags: N-terminal GST; chain copies: 3; dsDNA, one strand shown
# Outline: as §1
# [13] = biological target: T8, SPIC (Homo sapiens, UniProt Q8N5J4 1-248); conditions: protein: recombinant; tags: N-terminal GST; dsDNA, one strand shown
# T8 sequence: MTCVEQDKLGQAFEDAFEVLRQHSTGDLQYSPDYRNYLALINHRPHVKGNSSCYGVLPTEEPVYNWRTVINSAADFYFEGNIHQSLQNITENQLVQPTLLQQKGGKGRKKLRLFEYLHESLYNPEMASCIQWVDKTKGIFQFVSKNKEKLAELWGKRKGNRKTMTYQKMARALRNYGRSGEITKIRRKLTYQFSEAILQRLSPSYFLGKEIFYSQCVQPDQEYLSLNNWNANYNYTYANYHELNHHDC
# Outline: as §1
# [14] = biological target: ELF4 (Homo sapiens, UniProt Q99607 1-663); conditions: protein: recombinant; tags: N-terminal GST; dsDNA, one strand shown
# Outline: as §1
# [15] = biological target: T9, ELK4 (Homo sapiens, UniProt P28324-2 1-405); conditions: protein: recombinant; tags: N-terminal GST; dsDNA, one strand shown
# T9 sequence: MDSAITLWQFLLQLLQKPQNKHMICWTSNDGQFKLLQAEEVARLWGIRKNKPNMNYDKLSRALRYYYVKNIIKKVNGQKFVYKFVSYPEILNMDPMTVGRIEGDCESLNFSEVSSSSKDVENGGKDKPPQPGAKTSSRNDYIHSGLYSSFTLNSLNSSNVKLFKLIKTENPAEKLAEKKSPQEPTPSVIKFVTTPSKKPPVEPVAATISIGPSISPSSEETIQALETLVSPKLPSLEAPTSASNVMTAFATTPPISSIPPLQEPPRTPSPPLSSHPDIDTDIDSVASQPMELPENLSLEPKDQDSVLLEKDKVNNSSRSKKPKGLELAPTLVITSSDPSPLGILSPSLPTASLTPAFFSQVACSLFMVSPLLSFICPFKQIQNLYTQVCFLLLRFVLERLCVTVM
# Outline: as §1
# [16] = biological target: T10, ETV2 (Homo sapiens, UniProt O00321 1-342); conditions: protein: recombinant; tags: N-terminal GST; dsDNA, one strand shown
# T10 sequence: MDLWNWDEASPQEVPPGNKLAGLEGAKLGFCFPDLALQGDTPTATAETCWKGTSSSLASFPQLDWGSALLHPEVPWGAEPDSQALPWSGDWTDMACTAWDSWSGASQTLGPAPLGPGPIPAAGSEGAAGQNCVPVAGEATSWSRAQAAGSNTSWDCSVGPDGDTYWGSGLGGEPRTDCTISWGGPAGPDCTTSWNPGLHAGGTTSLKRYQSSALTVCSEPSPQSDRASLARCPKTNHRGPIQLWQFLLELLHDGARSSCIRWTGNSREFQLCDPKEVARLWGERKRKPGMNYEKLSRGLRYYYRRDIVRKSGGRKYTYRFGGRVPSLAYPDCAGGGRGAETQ
# Outline: as §1
# [17] = biological target: T11, ELF3 (Homo sapiens, UniProt P78545 1-371); conditions: protein: recombinant; tags: N-terminal GST; dsDNA, one strand shown
# T11 sequence: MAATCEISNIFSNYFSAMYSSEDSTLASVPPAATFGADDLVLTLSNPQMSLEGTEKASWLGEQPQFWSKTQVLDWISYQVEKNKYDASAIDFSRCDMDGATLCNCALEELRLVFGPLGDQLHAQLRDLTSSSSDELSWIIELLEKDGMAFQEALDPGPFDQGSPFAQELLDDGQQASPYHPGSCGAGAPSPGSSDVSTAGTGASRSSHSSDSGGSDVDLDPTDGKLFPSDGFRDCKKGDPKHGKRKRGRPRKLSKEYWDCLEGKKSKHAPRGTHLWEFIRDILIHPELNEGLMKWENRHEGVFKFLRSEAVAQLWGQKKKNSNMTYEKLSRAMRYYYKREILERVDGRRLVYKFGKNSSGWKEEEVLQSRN
# Outline: as §1
# [18] = biological target: CRX (Homo sapiens, UniProt O43186 1-299); conditions: protein: recombinant; tags: N-terminal GST; dsDNA, one strand shown
# Outline: as §1
# [19] = biological target: ETV1 (Homo sapiens, UniProt P50549 1-477); conditions: protein: recombinant; tags: N-terminal GST; dsDNA, one strand shown
# Outline: as §1
# ETV5, sequence (P41161 whole entry): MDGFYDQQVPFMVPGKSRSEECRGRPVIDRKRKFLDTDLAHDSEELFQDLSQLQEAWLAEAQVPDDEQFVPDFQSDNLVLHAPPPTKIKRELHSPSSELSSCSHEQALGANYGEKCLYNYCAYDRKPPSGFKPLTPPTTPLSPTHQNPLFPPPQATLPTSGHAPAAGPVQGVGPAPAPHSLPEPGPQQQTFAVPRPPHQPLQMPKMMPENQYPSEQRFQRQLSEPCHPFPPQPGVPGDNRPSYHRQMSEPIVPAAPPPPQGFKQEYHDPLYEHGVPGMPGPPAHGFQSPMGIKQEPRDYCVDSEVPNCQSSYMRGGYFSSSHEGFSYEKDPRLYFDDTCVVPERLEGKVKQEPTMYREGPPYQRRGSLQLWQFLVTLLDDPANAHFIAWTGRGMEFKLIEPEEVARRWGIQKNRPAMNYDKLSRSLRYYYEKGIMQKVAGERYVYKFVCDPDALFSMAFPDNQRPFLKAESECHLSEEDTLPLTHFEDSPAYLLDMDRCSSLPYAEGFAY
# CRX, sequence (O43186 whole entry): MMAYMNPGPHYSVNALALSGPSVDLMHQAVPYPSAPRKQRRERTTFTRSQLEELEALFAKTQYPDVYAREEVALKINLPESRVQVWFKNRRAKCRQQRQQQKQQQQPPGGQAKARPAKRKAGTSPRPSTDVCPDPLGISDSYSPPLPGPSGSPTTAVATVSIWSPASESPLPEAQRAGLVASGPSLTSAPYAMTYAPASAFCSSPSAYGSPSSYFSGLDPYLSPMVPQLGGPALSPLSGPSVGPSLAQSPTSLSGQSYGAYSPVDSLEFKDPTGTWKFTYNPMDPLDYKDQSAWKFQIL
# HSF1, sequence (Q00613 whole entry): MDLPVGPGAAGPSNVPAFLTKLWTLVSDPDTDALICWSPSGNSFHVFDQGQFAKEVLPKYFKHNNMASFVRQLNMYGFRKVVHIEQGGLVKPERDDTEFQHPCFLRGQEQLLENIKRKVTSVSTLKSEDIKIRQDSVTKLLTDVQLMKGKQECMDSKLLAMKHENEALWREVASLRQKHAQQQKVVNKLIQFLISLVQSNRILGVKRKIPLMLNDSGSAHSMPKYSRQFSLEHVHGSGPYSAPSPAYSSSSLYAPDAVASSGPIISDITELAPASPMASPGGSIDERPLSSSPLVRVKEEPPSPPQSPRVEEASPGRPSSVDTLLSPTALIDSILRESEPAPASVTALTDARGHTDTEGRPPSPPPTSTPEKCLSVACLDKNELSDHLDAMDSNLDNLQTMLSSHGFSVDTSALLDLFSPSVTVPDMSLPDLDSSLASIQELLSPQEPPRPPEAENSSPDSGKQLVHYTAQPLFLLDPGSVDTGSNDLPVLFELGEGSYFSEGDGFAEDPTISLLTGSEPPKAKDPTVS
# ETV1, sequence (P50549 whole entry): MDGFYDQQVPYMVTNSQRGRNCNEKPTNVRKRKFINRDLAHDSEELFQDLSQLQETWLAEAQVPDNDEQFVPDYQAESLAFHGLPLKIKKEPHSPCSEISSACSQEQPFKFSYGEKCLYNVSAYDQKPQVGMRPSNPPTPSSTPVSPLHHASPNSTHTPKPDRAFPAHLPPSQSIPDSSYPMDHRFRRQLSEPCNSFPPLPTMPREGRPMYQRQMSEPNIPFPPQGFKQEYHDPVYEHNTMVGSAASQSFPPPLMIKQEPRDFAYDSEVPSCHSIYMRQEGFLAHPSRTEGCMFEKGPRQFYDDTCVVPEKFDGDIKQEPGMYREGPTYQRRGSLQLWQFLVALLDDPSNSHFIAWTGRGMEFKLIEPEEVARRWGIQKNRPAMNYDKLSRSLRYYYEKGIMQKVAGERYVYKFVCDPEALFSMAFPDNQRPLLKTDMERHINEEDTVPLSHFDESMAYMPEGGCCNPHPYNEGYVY
# ELF1, sequence (P32519 whole entry): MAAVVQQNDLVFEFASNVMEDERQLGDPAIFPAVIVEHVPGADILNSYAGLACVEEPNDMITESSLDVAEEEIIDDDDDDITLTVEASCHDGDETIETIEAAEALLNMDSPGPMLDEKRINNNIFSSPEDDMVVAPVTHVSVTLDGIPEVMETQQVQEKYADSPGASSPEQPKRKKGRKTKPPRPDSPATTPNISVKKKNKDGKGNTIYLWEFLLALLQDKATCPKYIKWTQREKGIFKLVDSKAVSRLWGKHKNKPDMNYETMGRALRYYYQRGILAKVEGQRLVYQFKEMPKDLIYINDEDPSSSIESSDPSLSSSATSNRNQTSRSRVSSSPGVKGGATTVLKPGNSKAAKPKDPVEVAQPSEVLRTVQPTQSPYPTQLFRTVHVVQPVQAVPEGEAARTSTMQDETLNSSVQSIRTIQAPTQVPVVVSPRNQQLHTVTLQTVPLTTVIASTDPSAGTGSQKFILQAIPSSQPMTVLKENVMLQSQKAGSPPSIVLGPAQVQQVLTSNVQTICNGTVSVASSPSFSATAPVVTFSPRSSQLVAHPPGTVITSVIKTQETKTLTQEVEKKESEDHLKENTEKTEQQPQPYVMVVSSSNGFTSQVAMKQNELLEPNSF
# SPIB, sequence (Q01892 whole entry): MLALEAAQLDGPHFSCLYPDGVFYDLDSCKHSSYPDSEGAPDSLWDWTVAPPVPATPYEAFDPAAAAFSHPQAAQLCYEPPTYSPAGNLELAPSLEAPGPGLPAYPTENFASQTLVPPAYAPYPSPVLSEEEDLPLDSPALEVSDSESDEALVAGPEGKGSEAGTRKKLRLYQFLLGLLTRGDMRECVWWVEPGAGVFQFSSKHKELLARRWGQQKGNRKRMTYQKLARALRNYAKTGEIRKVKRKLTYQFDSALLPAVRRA
# ELF4, sequence (Q99607 whole entry): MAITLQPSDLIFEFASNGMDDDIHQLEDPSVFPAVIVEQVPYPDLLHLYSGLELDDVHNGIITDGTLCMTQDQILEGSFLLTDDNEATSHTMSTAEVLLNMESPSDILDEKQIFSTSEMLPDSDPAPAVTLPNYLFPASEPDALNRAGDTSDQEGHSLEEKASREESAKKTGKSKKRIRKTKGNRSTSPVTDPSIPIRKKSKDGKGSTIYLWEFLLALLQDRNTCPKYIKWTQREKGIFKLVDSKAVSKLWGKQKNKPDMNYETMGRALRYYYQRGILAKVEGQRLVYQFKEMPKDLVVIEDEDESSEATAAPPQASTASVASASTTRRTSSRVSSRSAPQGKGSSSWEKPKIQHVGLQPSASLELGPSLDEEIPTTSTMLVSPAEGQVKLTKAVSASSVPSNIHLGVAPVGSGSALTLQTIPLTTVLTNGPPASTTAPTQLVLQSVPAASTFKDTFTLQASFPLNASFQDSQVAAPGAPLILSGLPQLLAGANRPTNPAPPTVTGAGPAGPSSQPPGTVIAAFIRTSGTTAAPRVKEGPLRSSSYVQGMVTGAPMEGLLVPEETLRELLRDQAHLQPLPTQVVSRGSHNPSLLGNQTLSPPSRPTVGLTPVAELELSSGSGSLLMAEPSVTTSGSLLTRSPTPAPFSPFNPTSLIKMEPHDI
sequence,measurement,setting,value
CTCGCG,binding signal,[1],"1.47 fold enrichment (6-mer frequency, TF over GST control)"
same,binding signal,[2],"1.35 fold enrichment (6-mer frequency, TF over GST control)"
same,binding signal,[3],"1.55 fold enrichment (6-mer frequency, TF over GST control)"
same,binding signal,[4],"1.42 fold enrichment (6-mer frequency, TF over GST control)"
same,binding signal,[5],"1.41 fold enrichment (6-mer frequency, TF over GST control)"
same,binding signal,[6],"1.32 fold enrichment (6-mer frequency, TF over GST control)"
same,binding signal,[7],"1.39 fold enrichment (6-mer frequency, TF over GST control)"
same,binding signal,[8],"1.45 fold enrichment (6-mer frequency, TF over GST control)"
same,binding signal,[9],"1.34 fold enrichment (6-mer frequency, TF over GST control)"
same,binding signal,[10],"1.35 fold enrichment (6-mer frequency, TF over GST control)"
same,binding signal,[11],"1.48 fold enrichment (6-mer frequency, TF over GST control)"
same,binding signal,[12],"1.55 fold enrichment (6-mer frequency, TF over GST control)"
same,binding signal,[13],"1.3 fold enrichment (6-mer frequency, TF over GST control)"
same,binding signal,[14],"1.48 fold enrichment (6-mer frequency, TF over GST control)"
same,binding signal,[15],"1.59 fold enrichment (6-mer frequency, TF over GST control)"
same,binding signal,[16],"1.39 fold enrichment (6-mer frequency, TF over GST control)"
same,binding signal,[17],"1.53 fold enrichment (6-mer frequency, TF over GST control)"
same,binding signal,[18],"1.3 fold enrichment (6-mer frequency, TF over GST control)"
same,binding signal,[19],"1.47 fold enrichment (6-mer frequency, TF over GST control)"
